# High-throughput results as filed in PubChem.
# Compounds with a hit are over-represented: about 3.1% of the library has one in this group of screens.
# LGR2 antag – blocks bursicon-induced cAMP signaling via Drosophila LGR2 | inhibition, % at 9.99 µM | AID 720647 | HEK293 LGR2, CRE-luciferase, bursicon-stimulated, 4 h | 380,000 tested, 0.35% active;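 active = drop in luminescence signal, shown as inhibition above about 50% in the replicate tests, limit read from the data, passing the limit was not always enough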;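 also: agonist challenge used bursicon conditioned medium at about half maximal strength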
# EBV LMP1 NFkB – reduces LMP1-driven NF-kappaB luciferase signal. inhibition, % at 12.5 µM. LMP1-induced NF-kappaB luciferase reporter cells, luminescence. 350,000 tested, 0.69% active; in the data active = inhibition above about 41%
# TWEAK Fn14 block – inhibitors of TWEAK-Fn14 interaction signaling | TWEAK-stimulated Fn14 reporter cells, luciferase luminescence, 8 h | inhibition, % at 10 µM | 360,000 tested, 2% active | AID 1159606; in the data active = inhibition above about 50%
# PAX8 reporter – inhibitors of PAX8 transcriptional activity in RMG-I cells; AID 652154; 360,000 tested, 1.2% active; RMG-I TPO-luciferase reporter, SteadyGlo, 24 h; inhibition, % at 12.6 µM;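 active = mean replicate inhibition at least 60% with every replicate also reaching 60%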;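 also: luciferase light reporting Pax8 driven TPO promoter activity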
# EWS-Fli block – EWS/Fli transcriptional activity inhibition; inhibition, % at 12.6 µM; 350,000 tested, 0.67% active; AID 651661; A673 NR0B1-luciferase reporter, viability-normalised;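 active = mean inhibition of at least 50% after viability correction, with every replicate also passing that limit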;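 also: firefly luciferase signal divided by Alamar Blue viability fluorescence both relative to DMSO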
# TROY NFkB inh – TROY signaling inhibition | Q293 LMP1-TROYcd NF-kB luciferase reporter, 4 h | inhibition, % at 10 µM | 360,000 tested, 0.98% active;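 active = compounds whose plate-normalised and pattern-corrected inhibition of the luciferase reporter signal at the single screening dose is 50% or more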
# Hits are given with their value; n = inactive; u = inconclusive; x = no result shown.
SMILES,LGR2 antag,EBV LMP1 NFkB,TWEAK Fn14 block,PAX8 reporter,EWS-Fli block,TROY NFkB inh
O=C(C[C@@H]1CC[C@@H](NS(=O)(=O)c2ccc(F)cc2)[C@H](CO)O1)N1CCc2ccccc2C1,n,x,x,n,n,x
O=C(NCCc1ccccc1)c1ccc2c(c1)OCCCO2,102,85,101,110,89,84
O=C(/C=C/c1ccc(Br)cc1)c1ccc(NC2=NCCCS2)cc1,n,n,59,n,n,n
CN1CCN(C2=C(Cl)C(=O)c3ccccc3C2=O)CC1,72,n,n,n,n,n
COc1ccc(F)cc1-c1cc(NC=O)c2ncc(-c3cccc(C(=O)N(C)C)c3)n2c1,n,x,n,68,n,n
O=Cc1ccc(Sc2nnc(-c3ccccc3)o2)c([N+](=O)[O-])c1,x,n,n,x,x,n
CCc1cc(-c2n[nH]c(C)c2-c2nc3ccccc3n2C)c(O)cc1O,n,n,n,120,n,n
COCCn1c(C)cc(C(=O)COC(=O)c2n[nH]c3ccccc23)c1C,x,55,86,n,x,54
Cc1csc(N/N=C/c2ccccc2F)n1,n,87,n,n,n,n
C[C@H](CO)N1C[C@H](C)[C@H](CN(C)C(=O)Nc2ccc(C(F)(F)F)cc2)OCCCC[C@H](C)Oc2ccc(NS(=O)(=O)c3ccc(F)cc3)cc2C1=O,n,x,x,72.3,n,x
CCN1CCN(Cc2ccc(NC(=O)c3cc(NC(=O)N4CCNC4=O)cc(OC)c3)cc2C(F)(F)F)CC1,n,n,n,n,n,n
Cc1ccc2c(c1)C1CN(C)CCC1N2C(=O)COc1ccc(N(C)C(=O)c2ccccc2)cc1 (stereo not drawn),n,n,n,n,n,n
COc1ccc(C2C(C(=O)Nc3cc(OC)c(OC)c(OC)c3)c3ccccc3C(=O)N2C)cc1 (stereo not drawn),n,n,n,n,60,n
O=C(CCc1ccc(S(=O)(=O)NCc2ccccc2)cc1)NCc1cccnc1,n,n,n,127,n,n
Cc1cccc(NC(=O)/C(C#N)=C\c2ccc(C(=O)O)cc2)c1,n,n,n,n,n,n
C[C@@H]1CCCCO[C@@H](CN(C)Cc2ccc(Cl)c(Cl)c2)[C@H](C)CN([C@H](C)CO)C(=O)c2cc(NC(=O)Nc3ccc(C(F)(F)F)cc3)ccc2O1,n,x,x,91,n,x
C[C@@H]1CCCCO[C@H](CN(C)C(=O)c2ccccc2)[C@@H](C)CN([C@@H](C)CO)C(=O)c2cc(NC(=O)Nc3cccc4ccccc34)ccc2O1,n,x,x,x,n,x
O=C1OC(Nc2nc(-c3ccc(F)cc3)cs2)c2ccccc21 (stereo not drawn),n,n,59,n,n,n
CCN1CCN(c2nc(Nc3ccc(NC(C)=O)cc3)nc(Nc3ccc(NC(C)=O)cc3)n2)CC1,n,n,n,n,n,63
NC(=O)c1ccsc1NC(=O)CCS(=O)(=O)c1ccc(Cl)cc1,n,n,n,65,n,n
C=C(CN(C)C)C(=O)c1ccc(OC2OC(COC(C)=O)C(OC(C)=O)C(OC(C)=O)C2OC(C)=O)cc1 (stereo not drawn),n,n,n,83.2,n,n
CCCCC[C@H](O)/C=C/C1C(=O)C=C[C@H]1C/C=C\CCCC(=O)OC (stereo partly drawn),n,n,59,n,n,n
C[C@@H]1CN([C@H](C)CO)C(=O)c2cc(C3=CCCC3)cnc2O[C@H]1CN(C)Cc1cccc(F)c1,n,x,x,n,n,x
Cc1ccc(C(=O)Nc2ccc(Cl)cn2)cc1,n,n,56.2,x,n,n
CC(=O)NC1=NC(=O)/C(=C/c2cn(C(C)=O)nc2-c2ccccc2)S1,x,n,74,n,n,n
SMILES,LGR2 antag,EBV LMP1 NFkB,TWEAK Fn14 block,PAX8 reporter,EWS-Fli block,TROY NFkB inh
O=C1/C(=C/c2cccnc2)CC/C1=C\c1cccnc1,n,n,n,n,n,n
N#Cc1ccsc1NC(=O)CCS(=O)(=O)c1ccccc1,n,n,n,64,n,n
CCC(=O)N1CC2(CN(C(=O)Nc3ccccc3F)C2)c2c([nH]c3cc(OC)ccc23)[C@@H]1CO,n,x,x,x,n,x
O=C(/C=C/c1ccc(O)c([N+](=O)[O-])c1)c1ccc2ccccc2c1,n,u,n,n,n,n
CC(C)(CNC(=S)NCCc1ccccc1)CNC(=S)NCCc1ccccc1,n,n,56,n,n,n
O=C(COc1ccccc1)NNc1c2ccccc2nc2ccccc12,x,n,n,x,x,n
CCCCCCCCCC[n+]1cccc2c3ccccc3ccc21,76,n,73,81,n,51
COc1ccc(CN2CCOCC2)cc1OC,x,n,99,x,x,x
CCOC(=O)N1CCN(C(=O)CCS(=O)(=O)c2ccc3c(c2)CC(C)N3C(=O)CC)CC1 (stereo not drawn),n,n,n,n,x,n
C[C@@H]1CCCCO[C@@H](CN(C)Cc2ccc(Cl)c(Cl)c2)[C@@H](C)CN([C@@H](C)CO)C(=O)c2cc(NS(=O)(=O)c3ccc(Cl)cc3)ccc2O1,n,x,x,n,n,x
Oc1ccc(C[C@H]2CN([C@@H](Cc3cccc(O)c3)CN3CCC[C@@H]3CN3C(=S)NC[C@@H]3Cc3ccccc3)C(=S)N2CC2CCCCC2)cc1,n,x,55,75,n,n
C[C@@H]1CN([C@@H](C)CO)C(=O)c2cccc(NC(=O)Nc3ccccc3)c2O[C@H]1CN(C)C(=O)Nc1ccc2c(c1)OCO2,n,x,x,n,n,x
C[C@H]1CN([C@@H](C)CO)C(=O)Cc2cc(NC(=O)Nc3ccc(C(F)(F)F)cc3)ccc2O[C@H]1CN(C)Cc1ccc(C(=O)Nc2ccccc2N)cc1,n,x,x,x,79,x
COCC(=O)N(C)C[C@@H]1Oc2ncc(Br)cc2C(=O)N([C@H](C)CO)C[C@H]1C,n,x,x,n,n,x
Cc1noc2ncnc(Sc3c(Cl)cccc3Cl)c12,n,n,n,x,x,57
CC/C(=N\Nc1ccccc1[N+](=O)[O-])c1ccc(O)cc1,n,n,n,n,n,53
CCOc1ccc(S(=O)(=O)N2CCC(C(=O)NCCc3ccc(S(N)(=O)=O)cc3)CC2)cc1,n,48.9,n,n,n,n
C[C@@H]1CCCCO[C@H](CN(C)S(=O)(=O)c2ccc(F)cc2)[C@@H](C)CN([C@H](C)CO)C(=O)c2cc(NC(=O)c3ccccc3)ccc2O1,n,x,x,n,n,x
Cc1onc(-c2ccccc2Cl)c1C(=O)Nc1nnc(-c2ccc(Cl)cc2Cl)s1,n,n,n,n,n,n
COc1ccc(CC2C(=O)NC(C)C(=O)N(C)C3Cc4ccc(cc4)Oc4cc(ccc4O)CC(C(=O)NC(C)C(=O)NC(C)C(=O)N2C)N(C)C3=O)cc1 (stereo not drawn),103.3,81.6,101.3,110.0,66.4,84.3
C[C@H]1CN([C@@H](C)CO)C(=O)Cc2cc(NC(=O)CCC(F)(F)F)ccc2O[C@H]1CN(C)S(=O)(=O)c1ccc(Cl)cc1,n,n,n,u,55.9,n
C[C@@H]1CN([C@H](C)CO)S(=O)(=O)c2ccc(C3=CCCC3)cc2O[C@H]1CN(C)C(=O)c1cnccn1,n,x,x,n,n,x
COc1ccc(/C=C/C(=O)c2ccccc2)cc1COc1ccc(F)cc1,n,n,n,x,n,n
CC1=NOC(=O)/C1=C\c1ccc(-c2ccc(Br)cc2)o1,x,n,64,n,n,73
CCC(=O)Nc1cc2nn(-c3ccccc3)nc2cc1Cl,x,n,52,n,x,n
COc1cccc(NC(=O)N[C@@H]2C=C[C@@H](CC(=O)N3CCN(C)CC3)O[C@@H]2CO)c1,n,x,x,x,n,x
CC(C)c1ccc(/C=C/C(=O)N2CCc3ccccc3C2)cc1,n,n,n,67.1,n,n
